Screening data (PubChem)
Mac1 fbg enh = CD11b/CD18-fibrinogen binding enhancement; P05107+P11215; K562 CD11b/CD18 adhesion to fibrinogen, ATPlite luminescence; activation, % at 10 µM; 93,000 tested, 0.07% active; AID 1499;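 active means 10 µM primary screen giving 50% or more activity, confirmed by 40% or more on retest at that dose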
CD11b adhes inh = blocks human CD11b/CD18 adhesion to fibrinogen; 93,000 tested, 0.54% active; inhibition, % at 10 µM; AID 1497; K562 CD11b/CD18 adhesion to fibrinogen, ATPlite luminescence; Mn2+ added to activate the integrin; P05107+P11215;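 active means primary inhibition of 50% or more at 10 µM, then 40% or more on retest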
CYP2C19 activ = cytochrome P450 2C19 (human) activation | activation factor at 5 µM | 96,000 tested, under 10 active | AID 1025 | P33261 | recombinant CYP2C19, luciferin-H EGE luminescence; active compounds read high; 0 = fully inhibited enzyme, 1 = untreated enzyme;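 active means activation factor of at least 2 at 5 µM in the primary screen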
CYP2C9 activ = CYP2C9 (human) activation; P11712; recombinant CYP2C9, luciferin-H conversion, luminescence; active compounds read high; factor 1 = untreated enzyme, 0 = blocked; activation factor at 5 µM; 96,000 tested, 1.4% active; AID 1024;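 active means activation factor of 2 or more for CYP2C9 at a 5 µM dose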
CYP2C19 inh = inhibitors of human CYP2C19; P33261; CYP2C19 Supersomes, luciferin-H EGE luminescence, 30 min; inhibition, % at 5 µM; 96,000 tested, 21% active; AID 778;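 active means CYP2C19 inhibition above a set limit at 5 µM in the primary screen, cut at about 50% in these data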
CYP2C9 inhib = inhibitors of human CYP2C9; P11712; CYP2C9 Supersomes, luciferin-H conversion, luminescence; inhibition, % at 5 µM; 96,000 tested, 20% active; AID 777;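 active means blocking of liver enzyme CYP2C9 beyond about 50% at 5 µM, limit read from the data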
Each line names hits and unclear results; the compound was inactive in the other large screens. Sampled rows, rich in hits. Any-hit rate of the full collection: about 28%.

COc1ccc(-c2noc(-c3ccco3)n2)cc1OC	none
N#Cc1ccc2ccn(CC(=O)NCc3ccco3)c2c1	none
O=C(NCCc1c[nH]c2ccccc12)C(F)(F)F	none
C=CCN1C(=O)CSC1=Nc1cccc(O)c1	none
CC1=NN(c2ccccc2)C(=O)/C1=C\C=C1/N(C)c2ccccc2C1(C)C	none (no result: CYP2C19 activ, CYP2C9 activ, CYP2C19 inh, CYP2C9 inhib)
O=C(Nc1ccc2c(c1)OCO2)c1cccc(Cl)c1	CYP2C19 inh 70.2
O=C(O)c1cnn(-c2ccccc2)c1-c1ccccc1	none
CC(C)(C)C1=Nn2c(nnc2-c2ccccc2F)SC1	CYP2C19 inh 78
O=C(Cc1ccc(Br)cc1)N1CCN(c2ccccc2O)CC1	CYP2C19 inh 96, CYP2C9 inhib 81
O=C(CSc1nnc(-c2ccccc2Br)o1)Nc1cccc2ccccc12	none
Nc1nnc(SCc2cccnc2)s1	none (no result: CD11b adhes inh)
CCOC(=O)C1(CCSC)NC(c2ccco2)C2C(=O)N(C)C(=O)C21 (configuration not stated)	none
CCCCOc1ccccc1NC(=O)CC1Nc2ccccc2NC1=O (configuration not stated)	CYP2C9 inhib 64
CCOc1ccc(C(=O)c2cc([N+](=O)[O-])ccc2Cl)cc1	CYP2C9 inhib 75.9
CCN(CC)CCCN(Cc1cc2cc3c(cc2[nH]c1=O)OCCO3)C(=O)Nc1ccc(F)cc1	none
Cc1ccc(C)c(NS(=O)(=O)c2cc(C(=O)Nc3ccccc3-c3ccccc3)ccc2C)c1	CYP2C19 inh 54, CYP2C9 inhib 80 (no result: Mac1 fbg enh, CD11b adhes inh)
CC(=O)c1cccc(NC(=O)N2CCCC2C(=O)NCc2ccc(C)cc2)c1 (configuration not stated)	none
Cc1ccc(NC(=O)C2C(c3ccccc3)C=CC(c3ccccc3)C2C(=O)O)cc1 (configuration not stated)	none
CCN(CC)S(=O)(=O)c1ccc2nnn(OCC(=O)Nc3cccc(C#N)c3)c2c1	CYP2C19 inh 94, CYP2C9 inhib 97
O=C(Nc1ccccc1OC(F)F)c1ccc(Br)o1	none
CCSC(C)CC1CC(=O)CC(=O)C1 (configuration not stated)	none
COc1ccc(NC(C)C(=O)Nc2ccc(C(C)(C)C)cc2)cc1Cl (configuration not stated)	CYP2C19 inh 94, CYP2C9 inhib 90
CC(C)Sc1nc2sc3c(c2c2nnc(SCC(=O)NCc4ccco4)n12)CCCC3	CYP2C19 inh 77, CYP2C9 inhib 94
COc1ccccc1N1CCN(C2CCN(C(=O)c3cc(OC)c(OC)c(OC)c3)CC2)CC1	none
Cc1ccccc1C(=O)O/N=C/c1c(N2CCOCC2)n(C)c2ccccc12	CYP2C9 inhib 88
COc1cc(C(=O)NCCOc2cc(C)cc(C)c2)c(Br)c(OC)c1OC	CYP2C19 inh 86.2
CCCC1CC(C)(C(=O)CSc2n[nH]c(-c3ccccc3)n2)OC1=O (configuration not stated)	none
O=C(COc1cccc(NC(=O)c2cccc([N+](=O)[O-])c2)c1)c1ccc(Br)cc1	CYP2C9 inhib 66 (no result: Mac1 fbg enh, CD11b adhes inh)
COc1ccc(N(CC(=O)NC2CCCC2)C(=O)c2ccc(N3CCCCC3)nc2)cc1	CYP2C9 inhib 78
O=C(CCc1ccc(S(=O)(=O)NC2CCCCC2)cc1)NCc1ccc(Cl)cc1	none
COc1ccc(CCn2nnnc2C(C(C)C)N2CCN(c3ncccn3)CC2)cc1OC (configuration not stated)	CYP2C9 inhib 72
COC(=O)c1nnn(-c2nonc2N)c1CSc1nc2ccccc2s1	CYP2C19 inh 52
COc1cccc(CC(NC(C)=O)C(=O)NC2CCN(c3nc(C)cc(C)c3C#N)CC2)c1 (configuration not stated)	CYP2C19 inh 67.3
O=C(Cn1nnc(-c2ccc(Cl)cc2)n1)NC1CC2CCC1C2 (configuration not stated)	none
Cc1nc2nc(-c3cccnc3)[nH]n2c(=O)c1C	none
CCOC(=O)c1[nH]c(Cc2[nH]c(C(=O)OCC)c(C)c2CCC(=O)OC)c(CCC(=O)OC)c1C	CYP2C19 inh 58.0, CYP2C9 inhib 71.6
COc1ccc(N(CC(=O)Nc2cc(C(=O)O)ccc2C)S(=O)(=O)c2c(C)noc2C)cc1	none (no result: Mac1 fbg enh, CD11b adhes inh)
CCOC(=O)C1CCCN(C(=O)CCNS(=O)(=O)c2ccc3c(c2)CCC(=O)N3)C1 (configuration not stated)	none
